# Test results published in article PMC11062922 (Nature Chemical Biology, 2023).
# Where two headings read alike, the source gives them in different places.
# Legend:
# Parameters in all cases: species or system human, MV4-11 + K-562 + COLO205 + SK-N-BE2 + OVCAR-8
# PRKX = conditions: read-out: apparent Kd; compound concentrations: 100 nM and 1000 nM (sheet 'Samples'), CATDS: 5.4979506066670798E-2; n = 1
# TNIK = conditions: read-out: apparent Kd, n = 1
# ADCK1 = conditions: read-out: apparent Kd, n = 1
# RIOK2 = conditions: read-out: apparent Kd, n = 1
# CSNK1A1 = conditions: read-out: apparent Kd, n = 1
# CSNK1E = conditions: read-out: apparent Kd; compound concentrations: 100 nM and 1000 nM (sheet 'Samples'), CATDS: 2.3726321551731398E-2; n = 1
# MAPK8 = conditions: read-out: apparent Kd, compound concentrations: 100 nM and 1000 nM (sheet 'Samples'), n = 1
# YES1 = conditions: read-out: apparent Kd, n = 1
# PHKG2 = conditions: read-out: apparent Kd, n = 1
# PRKAA2 = conditions: read-out: apparent Kd, n = 1
# STK3 = conditions: read-out: apparent Kd, n = 1
# ROCK2 = conditions: read-out: apparent Kd; compound concentrations: 100 nM and 1000 nM (sheet 'Samples'), CATDS: 1.22765922159753E-2; n = 1
# STK16 = conditions: read-out: apparent Kd, compound concentrations: 100 nM and 1000 nM (sheet 'Samples'), n = 1
# CDK17 = conditions: read-out: apparent Kd; compound concentrations: 100 nM and 1000 nM (sheet 'Samples'), CATDS: 1.55525424836102E-2; n = 1
# HCK = conditions: read-out: apparent Kd; compound concentrations: 100 nM and 1000 nM (sheet 'Samples'), CATDS: 1.6731376225889199E-2; n = 1
# SRC = conditions: read-out: apparent Kd; compound concentrations: 100 nM and 1000 nM (sheet 'Samples'), CATDS: 1.60653948835471E-2; n = 1
# [1] = compound concentrations:100 nM and 1000 nM (sheet 'Samples')
structure (smiles),measurement,setting,value
O=C1N=C(NCc2cccs2)O/C1=C\c1ccc2ncccc2c1 [RO4624208-000],potency estimated from few doses,PRKX,966 nM
same,potency estimated from few doses,"TNIK; compound concentrations: 100 nM and 1000 nM (sheet 'Samples'), CATDS: 4.4189138056131998E-2",2330 nM
CN(C)CCNC(=O)Nc1ccc(N(C)c2ccnc(Nc3ccc(CS(C)(=O)=O)cc3)n2)cc1.Cl [GW830900A],potency estimated from few doses,ADCK1; [1],88.9 nM
CS(=O)(=O)Nc1ccc(-c2ccnc3[nH]ccc23)cc1 [GSK993273A],potency estimated from few doses,RIOK2; [1],1670 nM
Cc1cccc(Nc2nc(N[C@H]3CCNC3)ncc2C(N)=O)c1.Cl [GSK2197149A],potency estimated from few doses,ADCK1; [1],1560 nM
same,potency estimated from few doses,CSNK1A1; [1],1560 nM
same,potency estimated from few doses,TNIK; [1],1590 nM
CCCc1cc(N2CCCN(C)CC2)nc2sc3c(N)ncnc3c12 [BI00604564],potency estimated from few doses,"ADCK1; compound concentrations: 100 nM and 1000 nM (sheet 'Samples'), CATDS: 0.15175006426197701",1550 nM
same,potency estimated from few doses,"RIOK2; compound concentrations: 100 nM and 1000 nM (sheet 'Samples'), CATDS: 0.19130476647028",959 nM
CNCc1ccc(-c2cc(-c3nc(-c4ccc(S(=O)(=O)C(C)C)cc4)cnc3N)on2)cc1 [VE-822],potency estimated from few doses,TNIK; [1],1650 nM
CN(c1ccc(NC(=O)NCCN2CCOCC2)cc1)c1ccnc(Nc2ccc(CS(C)(=O)=O)cc2)n1.Cl [GW830365A],potency estimated from few doses,"ADCK1; compound concentrations: 100 nM and 1000 nM (sheet 'Samples'), CATDS: 4.75269778892356E-2",1550 nM
c1ccc(-c2n[nH]cc2Nc2ccnc3ccccc23)nc1 [GW694077X],potency estimated from few doses,"CSNK1A1; compound concentrations: 100 nM and 1000 nM (sheet 'Samples'), CATDS: 2.3053021042780501E-2",2030 nM
same,potency estimated from few doses,CSNK1E,1790 nM
same,potency estimated from few doses,MAPK8; CATDS: 2.3443095841232799E-2,1880 nM
same,potency estimated from few doses,"RIOK2; compound concentrations: 100 nM and 1000 nM (sheet 'Samples'), CATDS: 3.1389541451057497E-2",683 nM
CNc1cc(-c2ccc3c(N)n[nH]c3c2)nc(N)n1 [GSK2224810A],potency estimated from few doses,CSNK1A1; [1],2450 nM
same,potency estimated from few doses,YES1; [1],1160 nM
O=C(O)C(F)(F)F.O=c1[nH]ccc2nc(N[C@@H]3CCNC3)nc(Nc3cc(Cl)cc(Cl)c3)c12 [GSK2188764A],potency estimated from few doses,ADCK1; [1],1680 nM
same,potency estimated from few doses,PHKG2; [1],786 nM
same,potency estimated from few doses,PRKAA2; [1],106 nM
same,potency estimated from few doses,STK3; [1],847 nM
same,potency estimated from few doses,TNIK; [1],1270 nM
COc1cc[nH]c1/C=C1\C(=O)Nc2ccc(F)c(C#CC3(O)CCNCC3)c21.Cl [RO0282986-001],potency estimated from few doses,"ADCK1; compound concentrations: 100 nM and 1000 nM (sheet 'Samples'), CATDS: 9.6711432627754196E-3",1510 nM
same,potency estimated from few doses,"CSNK1A1; compound concentrations: 100 nM and 1000 nM (sheet 'Samples'), CATDS: 9.4699947154489802E-3",1660 nM
same,potency estimated from few doses,MAPK8; CATDS: 1.15534009295916E-2,801 nM
same,potency estimated from few doses,"PHKG2; compound concentrations: 100 nM and 1000 nM (sheet 'Samples'), CATDS: 1.06478310552471E-2",1050 nM
same,potency estimated from few doses,"PRKAA2; compound concentrations: 100 nM and 1000 nM (sheet 'Samples'), CATDS: 1.2623383108322899E-2",618 nM
same,potency estimated from few doses,ROCK2,668 nM
same,potency estimated from few doses,STK16; CATDS: 1.3388611542508999E-2,526 nM
same,potency estimated from few doses,"STK3; compound concentrations: 100 nM and 1000 nM (sheet 'Samples'), CATDS: 1.6307369361129399E-2",326 nM
same,potency estimated from few doses,"TNIK; compound concentrations: 100 nM and 1000 nM (sheet 'Samples'), CATDS: 1.31715083861153E-2",550 nM
COc1cc(Nc2nccc(N3CCC(NC(=O)c4cccc(NC(C)=O)c4)C3)n2)cc(OC)c1OC (centres unmarked) [GSK1379754A],potency estimated from few doses,"ADCK1; compound concentrations: 100 nM and 1000 nM (sheet 'Samples'), CATDS: 8.2961514797517094E-2",1820 nM
CCn1c(-c2cccnc2O)nc2cnccc21 [SB-736715],potency estimated from few doses,CDK17,1200 nM
same,potency estimated from few doses,"CSNK1A1; compound concentrations: 100 nM and 1000 nM (sheet 'Samples'), CATDS: 1.24384070369575E-2",1990 nM
same,potency estimated from few doses,HCK,1040 nM
same,potency estimated from few doses,MAPK8; CATDS: 1.2937412229939001E-2,1800 nM
same,potency estimated from few doses,"PHKG2; compound concentrations: 100 nM and 1000 nM (sheet 'Samples'), CATDS: 1.25059866085428E-2",1960 nM
same,potency estimated from few doses,SRC,1130 nM
same,potency estimated from few doses,STK16; CATDS: 1.41773006803768E-2,1460 nM
same,potency estimated from few doses,"STK3; compound concentrations: 100 nM and 1000 nM (sheet 'Samples'), CATDS: 1.16838495849846E-2",2360 nM
same,potency estimated from few doses,"YES1; compound concentrations: 100 nM and 1000 nM (sheet 'Samples'), CATDS: 1.8559890598855499E-2",859 nM
